Results on 55 molecules are retold here after ChEMBL document CHEMBL4513216, “Probing the Open Global Health Chemical Diversity Library for Multistage-Active Starting Points for Next-Generation Antimalarials” (ACS Infect Dis, 2020).

Screen size: about 69,000 compounds; about 8,600 (12%) showed an effect of 50% or more. The sample as a whole holds a higher share of strong results than the screen did.

The subject of this assay is Plasmodium berghei. The assay can be described thus: Screen against P. berghei liver stage (PbLuc), transformed with Luciferase, at 10uM. Particulars: tested at 10 uM. The assay is classed as functional, HepG2.
On to `Cc1noc(C2CCC3(CCN(C(=O)C4CCOCC4)CC3)O2)n1` (stereo not given), for which the INHIBITION was determined as 32.2%.

As to `O=C(NCc1cn2c(n1)SCC2)c1ccc(CN2CCCCC2)cc1`, the INHIBITION was 29.2%.

For `Cc1cc(C)nc(CN(C)c2nc(C3CCCC3)nc3c2cnn3C)c1`, the INHIBITION stood at 0.87%. Regarding `CN1CC2(CCN(Cc3cc(Cl)ccc3OCC(=O)O)CC2)OC1=O`, the INHIBITION is given as 33.3%. For `CC(C)c1nnc(C2CCN(CC(=O)Nc3cccnc3)CC2)o1`, the INHIBITION was determined as -39.2%. As to `CCS(=O)(=O)CC(=O)NC(C)c1ccccc1Oc1ccccc1` (stereo not given), the INHIBITION is reported as -3.94%. To `CC(C)(C)CC(=O)N1C[C@H]2CCN[C@H]2C1` belongs 46.4%; to `COC(=O)C(c1ccccc1)N(C)C(=O)c1ccnc(C)n1` (stereo not given), 23.7%; to `CCn1nc(C)c(NC(=O)CN2CC[C@H](CO)[C@@H](O)C2)c1C`, 10.6%.

Take `Cc1cc(NC(=O)CN2CCCC2c2c(C)nn(C)c2Cl)on1` (stereo not given): the INHIBITION is reported as -27.9%. Regarding `O=C(C[S+]([O-])Cc1csc(C2CCCC2)n1)NC1CCCC1` (stereo not given), the INHIBITION is reported as 36.9%. Take `CC(C)(C)c1cn2c(n1)C(CNCc1ccccn1)CCC2` (stereo not given): the INHIBITION was found to be 56.5%. In the case of `CCC(CC)(CNC(=O)NC1CCCC1(C)C)S(C)(=O)=O` (stereo not given), the INHIBITION was 2.49%. Consider `CCc1ncc(CN2CCOC(Cc3cccc(F)c3)C2)cn1` (stereo not given), for which the INHIBITION turned out to be 56.1%. As to `CN1CCN(c2ccccc2NC(=O)NCCc2ccccc2)CC1`, the INHIBITION is listed as 64.3%.

`CC(CNC(=O)c1ccc(Cl)cc1F)N1CCN(C)CC1` (stereo not given): the INHIBITION was 25%. To `O=C(Nc1ccc(Cl)cn1)c1cncc(C2CCNCC2)n1` belongs -10.4%; to `O=C(c1ccnc(N2CCOC(c3ccc(Cl)cc3)C2)c1)N1CCCC1` (stereo not given), 73.5%. In the case of `Cc1ccc(C(=O)NC2CC2)c(-n2cnnn2)c1C`, the INHIBITION came out at 28.6%. With `CCOC(=O)c1cnn(-c2cc(C)ccn2)c1N`, the INHIBITION is given as -104%. In the case of `O=c1occ(CN2CCSCC2)c(O)c1CN1CCCC1` it was 4.93%. As for `CCc1ncc2c(n1)CN(c1nc(C)ccc1C(=O)O)C2`, the INHIBITION is 9.55%. Regarding `O=C(Nc1ccccc1F)C1=NOC2(CCNCC2)C1`, the INHIBITION was -18.5%. `Cc1ccccc1OC(C(=O)N1CCC2(CC1)CN(C)C(=O)O2)C(C)C` (stereo not given): the INHIBITION came out at 41.5%. As for `N#Cc1ccc(S(=O)(=O)N2CSCC2C(=O)NCC(F)(F)F)cc1` (stereo not given), the INHIBITION came to -13.5%. As to `CCc1c(C)nn2c(O)cc(C3CCN(C(=O)c4ccn(C)n4)C3)nc12` (stereo not given), the INHIBITION is recorded as 3.623%. Regarding `CCCN(CCc1ccccc1)c1ncnc2oc(C)nc12`, the INHIBITION worked out at 25.4%. Turning to `O=C(CN(Cc1ccco1)C1CC1)N1CCCCCC1`, the INHIBITION is reported as -8.11%.

In the case of `Cn1cccc1CN1CCC2(CCCN(C(=O)c3cccnc3)C2)CC1`, the INHIBITION was -43.1%. As to `Clc1ccc(-c2nnc(CNCCn3cccn3)o2)c(Cl)c1`, the INHIBITION was -38.2%. Consider `CC(C)Cc1cc(C(=O)N2CCC(C(=O)N3CCOCC3)CC2)on1`, for which the INHIBITION was 31.2%. As for `O=C(NCc1cc(F)cc(Br)c1)C1(O)CCSCC1`, the INHIBITION is given as -26.2%.

Consider `c1cncc(OCc2nc(C3CC3)nn2-c2ccc3c(c2)OCCO3)c1`, for which the INHIBITION is reported as 25.4%.

For `Cc1ccc(CN2C[C@@H]3CN(C(=O)c4cccn4C)C[C@@H]3C2)cc1`, the INHIBITION came to 8.74%. Consider `Cc1nc(CN2CCCC(CCc3ccccc3F)C2)c[nH]1` (stereo not given), for which the INHIBITION is 57.6%.

With `COCCC(=O)N1CCC2(COCc3c(C)nc(NCC4CC4)nc32)C1` (stereo not given), the INHIBITION worked out at 33%. In the case of `COCCN(Cc1ccccn1)C(=O)CC1OCCc2ccsc21` (stereo not given) it was 58.2%; in that of `CCOCC(=O)N1CCC(Oc2ccc(C(F)(F)F)cn2)CC1`, 11.8%. Consider `CNC(=O)CS(=O)(=O)Cc1ccc(OC)c(F)c1`, for which the INHIBITION amounted to 52.2%. For the molecule `COc1ccc(-c2nnsc2C(=O)N2CCC(C(N)=O)CC2)cc1`, the INHIBITION was found to be 90.4%.

For the molecule `O[C@@H]1CN(Cc2cccc(F)c2)CC[C@H]1NCc1ccccn1`, the INHIBITION is recorded as 43.05%. Consider `COCc1nc(CNc2cccc(-c3nc(C)c(C)o3)c2)cs1`, for which the INHIBITION was determined as 65.3%. For `c1ccc(C2CCN(c3cncc(-n4cccn4)n3)CC2)cc1`, the INHIBITION is given as 85.1%.

For the molecule `CN(C)S(=O)(=O)N1CCC(c2ccnc(Nc3ccccn3)n2)C1` (stereo not given), the INHIBITION is on record as 29.5%. In the case of `CN1CCCN(C(=O)c2nc3c(o2)CN(C(=O)c2cccnc2)C3)CC1` it was 1.9%; in that of `CC(C)c1cc(C(=O)N2CCc3nc(C4CCCN4)ncc3C2)cs1` (stereo not given), 28%. `O=C(Nc1nc2c(s1)CN(S(=O)(=O)C1CC1)CC2)c1cccc(Cl)c1`: the INHIBITION is listed as 26%. For `COc1cc(CNC(=O)CNc2cc(Cl)ccc2OC)ccn1`, the INHIBITION is recorded as 14.4%. For `CC(=O)N1CCN(C(=O)c2cc(-n3cnnn3)ccc2Cl)CC1`, the INHIBITION is given as 6.32%. As to `CN1CCOC(CNCCOc2cccc(C#N)c2)C1` (stereo not given), the INHIBITION amounted to 66.7%. Take `CC(C)(C)n1ncc2c1NC(=O)CC2c1ccc(C#N)cc1` (stereo not given): the INHIBITION is -1.04%. For the molecule `O=C1CC[C@@H](CN(Cc2ccncc2)Cc2nc(CC3CC3)no2)N1`, the INHIBITION is listed as 36.6%. For `Cc1c[nH]nc1C1CCCCN1C(=O)CNS(C)(=O)=O` (stereo not given), the INHIBITION was determined as 48.6%. As for `COc1ccc2nnc(C(=O)NC3CCCC3)nc2c1`, the INHIBITION is -65.8%. `CN(C)C(=O)c1cc(-c2ccc(S(C)(=O)=O)cc2)c2cnn(C)c2n1`: the INHIBITION is given as 25.9%.
